Assay results taken from PubChem BioAssay (NCI).
This is part of a sample that, as a whole, favours compounds with a hit. Of some 83,000 tested, about 20% had one in any assay.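 Cell lines were cultured in 96-well plates, exposed to a single compound concentration, and assessed for percent growth 48 hours later.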 The source made the active and inactive calls. Rule for the calls: active = growth percent below 10; inactive = the rest.

What was measured:
Experiment in all cases: NCI-60 one-dose screen, 48 h (100 = growth as untreated, 0 = no growth, -100 = all killed)
Details in all cases: 10 µM unless noted
SK-MEL-2 melanoma = tested on: SK-MEL-2 melanoma
EKVX NSCLC = tested on: EKVX NSCLC
SN12C renal = tested on: SN12C renal
UO-31 renal = tested on: UO-31 renal
ACHN renal = tested on: ACHN renal
A498 renal = tested on: A498 renal
CCRF-CEM leukemia = tested on: CCRF-CEM leukemia
MOLT-4 leukemia = tested on: MOLT-4 leukemia
TK-10 renal = tested on: TK-10 renal
CAKI-1 renal = tested on: CAKI-1 renal

Measured: growth

Fc1ccc2c(c1)c(-c1nc(-c3c[nH]c4ncccc34)cs1)cn2CCCN1CCCCC1
active: CCRF-CEM leukemia 8.52%
inactive: SK-MEL-2 melanoma 106% | EKVX NSCLC 66% | SN12C renal 63.1% | UO-31 renal 44.4% | ACHN renal 71.7% | A498 renal 77.8% | MOLT-4 leukemia 12.9%

Clc1ccc2c(NCCNc3nc(-c4ccccc4)cc(-c4ccccc4)n3)ccnc2c1
inactive: EKVX NSCLC 18.6% | A498 renal 93%
active: SK-MEL-2 melanoma -10.9% | SN12C renal -74.4% | UO-31 renal -94.3% | ACHN renal -97.2% | CCRF-CEM leukemia -9.52% | MOLT-4 leukemia -32.2%

CCCCC[C@H]1CC=C2C(=O)C=C[C@@H]2CC=CCCCC(=O)O[C@@H](CCCCC)CC=C2C(=O)C=C[C@@H]2CC=CCCCC(=O)O[C@@H](CCCCC)CC=C2C(=O)C=C[C@@H]2CC=CCCCC(=O)O1
active: SK-MEL-2 melanoma -38.4% [8.75 µM] | SN12C renal -10.5% [8.75 µM] | UO-31 renal -96.7% [8.75 µM] | ACHN renal -11.6% [8.75 µM] | A498 renal -13.8% [8.75 µM] | CCRF-CEM leukemia 7.92% [8.75 µM] | MOLT-4 leukemia 3.57% [8.75 µM]
inactive: EKVX NSCLC 22.4% [8.75 µM]

O=C(/C=C\c1ccc2c(c1)OCO2)/C=C/c1ccc2c(c1)OCO2
inactive: SK-MEL-2 melanoma 127% | EKVX NSCLC 82.4% | UO-31 renal 76.3% | TK-10 renal 96.1% | ACHN renal 88.3% | CAKI-1 renal 89.2% | A498 renal 126% | CCRF-CEM leukemia 31.4% | MOLT-4 leukemia 35.2%

C=C(C)[C@@H]1CC[C@]2(C=NCCCNCCCCNCCCN)CC[C@]3(C)[C@H](CC[C@@H]4[C@@]5(C)CCCNC(C)(C)[C@@H]5CC[C@]43C)[C@@H]12
inactive: SK-MEL-2 melanoma 132% | EKVX NSCLC 102% | UO-31 renal 92.1% | TK-10 renal 120% | ACHN renal 105% | CAKI-1 renal 80.6% | A498 renal 95.6% | CCRF-CEM leukemia 94.4% | MOLT-4 leukemia 93.4%

Cn1cc(-c2nc(-c3c[nH]c4ncccc34)cs2)c2cc(Cl)ccc21
inactive: SK-MEL-2 melanoma 60.4% | EKVX NSCLC 41.8% | SN12C renal 54% | TK-10 renal 43.1% | ACHN renal 30% | CAKI-1 renal 36.5% | A498 renal 74.7% | CCRF-CEM leukemia 33.8% | MOLT-4 leukemia 37.9%

Cn1cc(-c2nc(-c3c[nH]c4ncccc34)cs2)c2cc(F)ccc21
inactive: SK-MEL-2 melanoma 28.3% | EKVX NSCLC 14.5% | UO-31 renal 29.4% | TK-10 renal 23.2% | ACHN renal 24.1% | CAKI-1 renal 12.8% | A498 renal 42.3% | CCRF-CEM leukemia 25.8% | MOLT-4 leukemia 23.9%

O=C(O)/C(=C/c1ccc(O)cc1)c1ccccc1
inactive: SK-MEL-2 melanoma 105% | EKVX NSCLC 105% | UO-31 renal 68.9% | TK-10 renal 98.3% | ACHN renal 101% | CAKI-1 renal 104% | A498 renal 93.2% | CCRF-CEM leukemia 94.5% | MOLT-4 leukemia 97.5%

C=C1CC[C@@H](C(=O)OC)Cc2nc(C)ccc21
inactive: SK-MEL-2 melanoma 103% | EKVX NSCLC 99.8% | UO-31 renal 93.6% | TK-10 renal 101% | ACHN renal 103% | CAKI-1 renal 90.9% | A498 renal 106% | CCRF-CEM leukemia 102% | MOLT-4 leukemia 101%

COc1cc(NC(C)CN(CC(C)C)C(C)C)c2ncccc2c1 (stereo not drawn)
inactive: SK-MEL-2 melanoma 113% | EKVX NSCLC 105% | SN12C renal 104% | UO-31 renal 87.6% | ACHN renal 99.3% | CAKI-1 renal 98.6% | A498 renal 97.6% | CCRF-CEM leukemia 114% | MOLT-4 leukemia 96.6%

COc1c(N)c2c(c([N+](=O)[O-])c1OC)C(=O)OC2
inactive: SK-MEL-2 melanoma 102% | EKVX NSCLC 111% | UO-31 renal 83.4% | TK-10 renal 103% | ACHN renal 117% | CAKI-1 renal 115% | A498 renal 104% | CCRF-CEM leukemia 96.2% | MOLT-4 leukemia 81.2%

O=C1/C(=C\C(Cl)=C/c2ccc([N+](=O)[O-])cc2)SC(=S)N1CCc1ccc(O)cc1
active: SK-MEL-2 melanoma 0.0993% | EKVX NSCLC -43% | UO-31 renal -91.4% | TK-10 renal -32.7% | ACHN renal -89.4% | CAKI-1 renal -70.5% | A498 renal -27.5% | CCRF-CEM leukemia 8.16% | MOLT-4 leukemia 7.65%

COc1ccc2c(c1)c(-c1nc(-c3c[nH]c4ncccc34)cs1)cn2C
inactive: SK-MEL-2 melanoma 60.9% | EKVX NSCLC 29.3% | SN12C renal 74.5% | TK-10 renal 60.3% | ACHN renal 53.2% | CAKI-1 renal 55.1% | A498 renal 60.1% | CCRF-CEM leukemia 51.7% | MOLT-4 leukemia 54.5%

CC(=O)Cc1nsc(NC(=O)c2ccoc2COc2ccccc2)n1
inactive: SK-MEL-2 melanoma 107% | EKVX NSCLC 91.1% | UO-31 renal 77.1% | TK-10 renal 107% | ACHN renal 99.7% | CAKI-1 renal 99.8% | A498 renal 97.4% | CCRF-CEM leukemia 93.2% | MOLT-4 leukemia 106%

Cc1cc(N2CCOCC2)nc(N(CCCNc2ccnc3cc(Cl)ccc23)Cc2ccco2)n1
active: MOLT-4 leukemia 9.42%
inactive: SK-MEL-2 melanoma 11.9% | EKVX NSCLC 49.4% | SN12C renal 40.4% | UO-31 renal 32.2% | ACHN renal 46.9% | A498 renal 45.2% | CCRF-CEM leukemia 30.6%

COC(=O)C(Cc1ccccc1)n1cc(COc2nc(Cl)nc(Nc3ccc(Cl)cc3)n2)nn1 (stereo not drawn)
inactive: SK-MEL-2 melanoma 97.2% | EKVX NSCLC 95.4% | UO-31 renal 72.6% | TK-10 renal 104% | ACHN renal 102% | CAKI-1 renal 92.1% | A498 renal 61.6% | CCRF-CEM leukemia 96.5% | MOLT-4 leukemia 91.3%

CCCCCCCN(CCCCCCC)C(=N)c1ccnc2ccccc12
active: SK-MEL-2 melanoma -46.5% | EKVX NSCLC -15.6% | UO-31 renal -62.5% | ACHN renal -81.9% | CAKI-1 renal 3.85% | A498 renal -17.2% | MOLT-4 leukemia -16.5%
inactive: TK-10 renal 14.9%

C=C(C)[C@@H]1CC[C@]2(CN)CC[C@]3(C)[C@H](CC[C@@H]4[C@@](C)(CCCN)[C@H](C(=C)C)CC[C@]43C)[C@@H]12
inactive: SK-MEL-2 melanoma 107% | EKVX NSCLC 102% | UO-31 renal 63% | TK-10 renal 119% | ACHN renal 99.1% | CAKI-1 renal 75.5% | A498 renal 88.7% | CCRF-CEM leukemia 66.6% | MOLT-4 leukemia 57%

N=C(N)c1ccc(-c2ccc(-c3cc(F)cc(F)c3)o2)nc1
inactive: SK-MEL-2 melanoma 106% | EKVX NSCLC 90.4% | UO-31 renal 69.8% | TK-10 renal 124% | ACHN renal 90% | CAKI-1 renal 78.5% | A498 renal 90.3% | MOLT-4 leukemia 73.8%
active: CCRF-CEM leukemia -35.6%

COc1cccc(-c2nn(-c3ccccc3)cc2-c2ccnc(NCCNS(=O)(=O)c3ccc(C(F)(F)F)cc3)c2)c1
inactive: EKVX NSCLC 29.4% | UO-31 renal 11.7% | CAKI-1 renal 16.8%
active: SK-MEL-2 melanoma -11.3% | SN12C renal -36.1% | ACHN renal 8.66% | A498 renal 4.35% | CCRF-CEM leukemia 8.23% | MOLT-4 leukemia -16.7%

CCN(CC)c1ccc(/C=C/c2cc(C)c3ccccc3n2)cc1
inactive: SK-MEL-2 melanoma 72.9% | EKVX NSCLC 92.8% | UO-31 renal 66.6% | TK-10 renal 70.3% | ACHN renal 60.8% | CAKI-1 renal 51.9% | A498 renal 51.7% | CCRF-CEM leukemia 53.4% | MOLT-4 leukemia 23.5%

Cc1cc(C)nc(NC(N)=NCCc2ccccc2)n1
inactive: SK-MEL-2 melanoma 38.4% | EKVX NSCLC 59.7% | UO-31 renal 69.2% | TK-10 renal 75.6% | ACHN renal 46.9% | CAKI-1 renal 93.6% | A498 renal 86.9% | CCRF-CEM leukemia 45.3% | MOLT-4 leukemia 47.7%

CCCCCC1CCCCN1C(=O)OCC (stereo not drawn)
inactive: SK-MEL-2 melanoma 94.9% | EKVX NSCLC 124% | SN12C renal 102% | TK-10 renal 100% | ACHN renal 98.8% | CAKI-1 renal 99.4% | A498 renal 91.4% | CCRF-CEM leukemia 96.6% | MOLT-4 leukemia 79.9%

COc1cnc2c(c1)C(=O)c1c-2n(CCCN2CCN(CCO)CC2)c(=O)c2cc([N+](=O)[O-])ccc12
inactive: SK-MEL-2 melanoma 108% | EKVX NSCLC 66% | UO-31 renal 36.6% | TK-10 renal 97.2% | ACHN renal 25.1% | CAKI-1 renal 37.8%
active: A498 renal -5.96% | CCRF-CEM leukemia -5.14% | MOLT-4 leukemia 0.798%

c1cc(N2CCCC2)c2nc(-c3[nH]ncc3Nc3ncnc4[nH]ccc34)[nH]c2c1
active: SK-MEL-2 melanoma -42.1% | EKVX NSCLC -31% | UO-31 renal -20.3% | TK-10 renal -26.4% | ACHN renal -14.6% | CAKI-1 renal -33.2% | A498 renal -79.5% | CCRF-CEM leukemia 1.97% | MOLT-4 leukemia 1.93%

COC(=O)CNc1nc(N(C)O)nc(N(C)O)n1
inactive: SK-MEL-2 melanoma 113% | EKVX NSCLC 48.2% | UO-31 renal 35.6% | ACHN renal 23.8% | CAKI-1 renal 34.1% | A498 renal 34.5% | CCRF-CEM leukemia 15.5% | MOLT-4 leukemia 25.9%

CC(=O)OC(C)COc1ccc(-c2ccccc2)cc1 (stereo not drawn)
inactive: SK-MEL-2 melanoma 95% | SN12C renal 104% | UO-31 renal 106% | TK-10 renal 80.7% | ACHN renal 101% | CAKI-1 renal 94.7% | A498 renal 92.7% | CCRF-CEM leukemia 99.6% | MOLT-4 leukemia 100%

COc1cc2c(cc1-c1c(C)noc1C)ncc1nc(C3CCC(F)(F)CC3)n([C@@H](C)COC(F)F)c12
active: UO-31 renal 3.65% | A498 renal -12.5%
inactive: SK-MEL-2 melanoma 71.4% | SN12C renal 58.5% | TK-10 renal 27.1% | ACHN renal 36.5% | CAKI-1 renal 24.3% | CCRF-CEM leukemia 50.8% | MOLT-4 leukemia 41.4%

Fc1ccc2nc(-c3cc(-c4ccc5c(c4)OCO5)n[nH]3)[nH]c2c1
inactive: SK-MEL-2 melanoma 42.7% | SN12C renal 65.2% | UO-31 renal 73.4% | TK-10 renal 75.9% | ACHN renal 49% | CAKI-1 renal 41% | A498 renal 71.7%
